Laboratory results: PubChem BioAssay (NCI)
This is part of a sample that, as a whole, favours compounds with a hit. Of some 83,000 tested, about 20% had one in any assay.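 Step 1: grow cells in 96-well plates. Step 2: add test compound at a single concentration. Step 3: incubate 48 h. Step 4: record percent growth.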 A number with no mark means an inactive call. The source made the active and inactive calls. Rule for the calls: active = growth percent below 10; inactive = the rest.

What follows are compounds tested on OVCAR-8 ovarian (assay: NCI-60 one-dose screen, 48 h (100 = growth as untreated, 0 = no growth, -100 = all killed)). Details: 10 µM unless noted.

SMILES	growth
O=c1ccn(-c2ncnc3nc[nH]c23)cc1	101%
CCN(CC)c1ccc(CNc2ccnc3ccccc23)cc1	47.4%
COc1ccc(CN2CCc3c(Sc4ccccc4)nc(N)nc3C2=O)c(OC)c1	44.8%
COc1ccc(/C=C\c2cc(OC)c(OC)c(OC)c2)cc1OC(=O)c1cccc(Cn2cc(CCOC(=O)c3cccc(Cn4nnc5c4C(=O)c4ccccc4C5=O)c3)nn2)c1	16%
CCCCN(CCCC)C(=O)CC	112%
O=C1Nc2ccc3c(c2/C1=C\c1cc2c(cc1Br)OCO2)OCO3	35%
O=C1/C(=C/c2ccccc2)CN(C(=O)CCN2CCC(=NO)CC2)C/C1=C\c1ccccc1	13.6%
COc1ccc2c(c1)[nH]c(=O)c1c3cc(OC)ccc3cn21	4.9% (active)
COc1ccc(Nc2nc(N)nc3c2CCN(Cc2ccc(OC)cc2OC)C3=O)cc1	82.6%
Cn1ccc(=O)c(S(N)(=O)=O)c1	101%
Cc1cc(N/N=C/c2nc(-c3ccccc3)oc2C)c2cc(Br)ccc2n1	42.5%
Cc1nn(-c2ccc([N+](=O)[O-])cc2)c2ncnc(NCCc3ccccc3)c12	98.4%
CCN(CC)CCC(CNc1ccnc2cc(Cl)ccc12)c1ccc(Cl)cc1 (stereo not drawn)	1.27% (active)
OC(c1cc2cc(Br)ccc2c2cc(Br)ccc12)C1CCCCN1 (stereo not drawn)	-69.4% (active)
C=C1CCC2C3(C)COC(c4c(OC)cccc4OC)OC3CCC2(C)C1C/C=C1/C(=O)OCC1O (stereo not drawn)	29.5%
COC(=O)c1cc2cc(-c3ccc(OC)cc3)cnc2[nH]1	8.62% (active)
Cc1ccc(S(=O)(=O)n2cc(C(=O)C(=O)N3CCOCC3)c3ccccc32)cc1	91.5%
COc1ccc(-c2nc(/C=N/Nc3cc(C)nc4ccc(Cl)cc34)c(C)o2)cc1	-82% (active)
O=C1c2ccccc2-c2ccccc2C1(Cl)Cl	-90.4% (active)
COc1ccc(-c2cn(-c3cccc(C(=O)/C=C/c4cc(OC)c(OC)c(OC)c4)c3)c(=O)[nH]2)cc1OC	64.9%

SMILES	growth
CCCCCCCCCCCCNC(=O)[C@H]1CSC(c2ccsc2)N1 (stereo partly drawn)	-49.4% (active)
COc1cc(C2NN=C3c4ccccc4CCC32)cc(OC)c1OC (stereo not drawn)	70.3%
O=C(N/N=C/C=C\c1ccccc1)C(=O)N/N=C/C=C/c1ccccc1	105%
CN1CCN(Cc2ccc(NC(=O)c3cncc(C#Cc4cnc(N)c5ccncc45)c3)cc2C(F)(F)F)CC1	29.6%
N=C(N)c1ccc(-c2ccc(-c3ccc4ccccc4c3)s2)cc1	102%
COc1cc(/C=C/C(=O)c2cccc(-n3cc(-c4cc(OC)c(OC)c(OC)c4)[nH]c3=O)c2)cc(OC)c1OC	6.44% (active)
N=C(N)c1ccc(-c2ccc(-c3ccc(-c4cccs4)s3)s2)cc1	101%
COc1ccc(-c2ccc(-c3ccc(C(=N)N)s3)s2)cc1Cl	-23.3% (active)
O=c1[nH]c2ccc(Br)cc2c2c1C(c1ccc(Cl)cc1)c1c(ncn3nc(-c4ccco4)nc13)O2 (stereo not drawn)	79.3%
N=C(N)c1ccc(-c2cc(Cl)cc(Cl)c2)cn1	99.2%
Cc1nc2ncccc2nc1Nc1ccc(S(=O)(=O)Nc2cncs2)cc1	103%
Cc1cc(N/N=C/c2nc(-c3ccccc3)oc2C)c2cc(Cl)ccc2n1	-41.7% (active)
Cc1nc2ncccc2nc1Nc1ccc(S(=O)(=O)Nc2ccccn2)cc1	93.6%
NC(=S)N/N=C1\CCCC(C(F)(F)F)C1 (stereo not drawn)	84.5%
Oc1ccc2cc(Br)ccc2c1-c1c(O)ccc2cc(Br)ccc12	72.7%
CCC(=O)Oc1ccc(/C(=C(/C)Cc2cccc(OC)c2)c2ccc(OCCN(C)C)cc2)cc1	102%
COC1=C(OC)C(=O)C(CCCCCCCCCC[P+](c2ccccc2)(c2ccccc2)c2ccccc2)=C(C)C1=O	-48.3% (active)
O=C(CN1CCN(c2cc3c(cc2F)c(=O)c(C(=O)N/N=C/c2ccccc2O)cn3C2CC2)CC1)N/N=C\c1ccccc1O	25.8%
COc1ccc(-c2ccc(-c3ccc(C(=N)N)cn3)s2)cc1OC	102%

The compounds below were run on OVCAR-5 ovarian in the same assay as above. Details: 10 µM unless noted.

SMILES	growth
O=c1ccn(-c2ncnc3nc[nH]c23)cc1	93.8%
CCN(CC)c1ccc(CNc2ccnc3ccccc23)cc1	81.7%
COc1ccc(CN2CCc3c(Sc4ccccc4)nc(N)nc3C2=O)c(OC)c1	82.3%
COc1ccc(/C=C\c2cc(OC)c(OC)c(OC)c2)cc1OC(=O)c1cccc(Cn2cc(CCOC(=O)c3cccc(Cn4nnc5c4C(=O)c4ccccc4C5=O)c3)nn2)c1	28.8%
CCCCN(CCCC)C(=O)CC	106%
O=C1Nc2ccc3c(c2/C1=C\c1cc2c(cc1Br)OCO2)OCO3	65.2%
O=C1/C(=C/c2ccccc2)CN(C(=O)CCN2CCC(=NO)CC2)C/C1=C\c1ccccc1	5.29% (active)
COc1ccc2c(c1)[nH]c(=O)c1c3cc(OC)ccc3cn21	25.9%
COc1ccc(Nc2nc(N)nc3c2CCN(Cc2ccc(OC)cc2OC)C3=O)cc1	72.5%
Cn1ccc(=O)c(S(N)(=O)=O)c1	94.3%
Cc1cc(N/N=C/c2nc(-c3ccccc3)oc2C)c2cc(Br)ccc2n1	96.3%
Cc1nn(-c2ccc([N+](=O)[O-])cc2)c2ncnc(NCCc3ccccc3)c12	101%
CCN(CC)CCC(CNc1ccnc2cc(Cl)ccc12)c1ccc(Cl)cc1 (stereo not drawn)	22%
OC(c1cc2cc(Br)ccc2c2cc(Br)ccc12)C1CCCCN1 (stereo not drawn)	-76.5% (active)
C=C1CCC2C3(C)COC(c4c(OC)cccc4OC)OC3CCC2(C)C1C/C=C1/C(=O)OCC1O (stereo not drawn)	49.3%
COC(=O)c1cc2cc(-c3ccc(OC)cc3)cnc2[nH]1	44.9%
Cc1ccc(S(=O)(=O)n2cc(C(=O)C(=O)N3CCOCC3)c3ccccc32)cc1	85.7%
COc1ccc(-c2nc(/C=N/Nc3cc(C)nc4ccc(Cl)cc34)c(C)o2)cc1	-93.3% (active)
O=C1c2ccccc2-c2ccccc2C1(Cl)Cl	-73.7% (active)
COc1ccc(-c2cn(-c3cccc(C(=O)/C=C/c4cc(OC)c(OC)c(OC)c4)c3)c(=O)[nH]2)cc1OC	93.6%

SMILES	growth
CCCCCCCCCCCCNC(=O)[C@H]1CSC(c2ccsc2)N1 (stereo partly drawn)	-83.2% (active)
COc1cc(C2NN=C3c4ccccc4CCC32)cc(OC)c1OC (stereo not drawn)	95.8%
O=C(N/N=C/C=C\c1ccccc1)C(=O)N/N=C/C=C/c1ccccc1	112%
CN1CCN(Cc2ccc(NC(=O)c3cncc(C#Cc4cnc(N)c5ccncc45)c3)cc2C(F)(F)F)CC1	9.45% (active)
N=C(N)c1ccc(-c2ccc(-c3ccc4ccccc4c3)s2)cc1	110%
COc1cc(/C=C/C(=O)c2cccc(-n3cc(-c4cc(OC)c(OC)c(OC)c4)[nH]c3=O)c2)cc(OC)c1OC	28.4%
N=C(N)c1ccc(-c2ccc(-c3ccc(-c4cccs4)s3)s2)cc1	97.8%
COc1ccc(-c2ccc(-c3ccc(C(=N)N)s3)s2)cc1Cl	68.4%
O=c1[nH]c2ccc(Br)cc2c2c1C(c1ccc(Cl)cc1)c1c(ncn3nc(-c4ccco4)nc13)O2 (stereo not drawn)	73.6%
N=C(N)c1ccc(-c2cc(Cl)cc(Cl)c2)cn1	89.4%
Cc1nc2ncccc2nc1Nc1ccc(S(=O)(=O)Nc2cncs2)cc1	96.4%
Cc1cc(N/N=C/c2nc(-c3ccccc3)oc2C)c2cc(Cl)ccc2n1	-88.5% (active)
Cc1nc2ncccc2nc1Nc1ccc(S(=O)(=O)Nc2ccccn2)cc1	103%
NC(=S)N/N=C1\CCCC(C(F)(F)F)C1 (stereo not drawn)	103%
Oc1ccc2cc(Br)ccc2c1-c1c(O)ccc2cc(Br)ccc12	94.1%
CCC(=O)Oc1ccc(/C(=C(/C)Cc2cccc(OC)c2)c2ccc(OCCN(C)C)cc2)cc1	99.1%
COC1=C(OC)C(=O)C(CCCCCCCCCC[P+](c2ccccc2)(c2ccccc2)c2ccccc2)=C(C)C1=O	3.19% (active)
O=C(CN1CCN(c2cc3c(cc2F)c(=O)c(C(=O)N/N=C/c2ccccc2O)cn3C2CC2)CC1)N/N=C\c1ccccc1O	39%
COc1ccc(-c2ccc(-c3ccc(C(=N)N)cn3)s2)cc1OC	103%
